# Reference: PubChem BioAssay (NCI)
# About 83,000 compounds went through this panel and 20% of them were active in at least one assay; those are over-represented in the sample as a whole.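 Method: cells in 96-well plates; compound added at one concentration; 48 h incubation; percent growth measured; values under 10 scored active.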 Activity calls are given as the source filed them.
# Tested on: M14 melanoma
# Experiment: NCI-60 one-dose screen, 48 h (100 = growth as untreated, 0 = no growth, -100 = all killed)
# Conditions: 10 µM unless noted
# Procedure: Growth inhibition of the M14 human tumor cell line is measured as a screen for anti-cancer activity. Cells are grown in 96 well plates and exposed to the test compound for 48 hours. Compounds are tested at a single concentration, which is 10^-5 M for most compounds. The reported endpoint is percent growth (GI% or GIPRCNT), where numbers from 0 - 100% represent growth inhibition, and numbers from -100% - 0 represent cell death. For example, a value of 40 represents 60% growth inhibition. A value of 0 means no net growth occurred over the course of the experiment. A value of -40 indicates 40% of cells at the beginning of the experiment died by the end of the experiment. A value of -100 means all cells are dead at the end of the experiment.
# NCI-60 Human Tumor Cell Lines Screen was performed using the standard one-dose NCI protocol, which is described in more detail at https://dtp.cancer.gov/discovery_development/nci-60/default.htm.
# Compounds with GIPRCNT values below 10 were considered active. Activity score was based on GIPRCNT using the following formula: […]
# Score is 0 for GIPRCNT values of 100 or above, 50 for GIPRCNT values of 0, and 100 for GIPRCNT values of -100.
row,SMILES,growth
1,O=C(O)Cc1ccc(Cl)cc1,93.1% (inactive)
2,O=C1Nc2ccccc2/C1=C\c1ccccc1O,85.6% (inactive)
3,O=Cc1ccc(Cl)c(Cl)c1,102% (inactive)
4,c1ccc(Nc2ccccn2)nc1,99.9% (inactive)
5,C=CCc1cc(OC)c(OC)c(OC)c1,103% (inactive)
6,CC1CC(C)S(=O)(=O)C1 (stereo not given),111% (inactive)
7,CCC(/C=C\C(C)=O)CC,104% (inactive)
8,O=C(O)c1ccc([N+](=O)[O-])cc1S(=O)(=O)O,108% (inactive)
9,CCCCOC(=O)c1ccccc1O,117% (inactive)
10,CSc1cnc2ccccc2n1,97.3% (inactive)
11,Nc1cccc2cccc(O)c12,96.7% (inactive)
12,CC(=O)c1cccc(NS(=O)(=O)c2ccc(C)cc2)c1,60.6% (inactive)
13,O=S1(=O)c2ccccc2Oc2ccccc21,101% (inactive)
14,O=C(O)CCCCCNC(=O)OCc1ccccc1,92.7% (inactive)
15,CS(=O)CC(=N\O)/C(CS(C)=O)=N\O (stereo not given),96.3% (inactive)
16,Cc1ccc(OC(=O)c2ccccc2)cc1,113% (inactive)
17,CCc1ccccc1C(=O)N(CC)CC,103% (inactive)
18,Cc1ccccc1CC(N)C(=O)O (stereo not given),100% (inactive)
19,N#C/C(=C\c1ccc(C#N)cc1)C(=O)c1ccccc1,95.7% (inactive)
20,O=C(CCl)Nc1ccccc1SCc1cc(Cl)cc2c1OCOC2,69.8% (inactive)

row,SMILES,growth
1,O=C(Nc1ccccc1)c1ccco1,97% (inactive)
2,CCOC(=O)/C(C)=C\c1ccc(OC)c(OC)c1,105% (inactive)
3,N#C/C(=C\NC(=S)N=Nc1c(O)[nH]c2ccccc12)c1nc2ccccc2s1,101% (inactive)
4,CCCCCCCCCCCCCC/C=C\C(CC(=O)O)C(=O)O (stereo not given),103% (inactive)
5,C=CCC(O)C=C (stereo not given),104% (inactive)
6,CC(=O)C[n+]1ccc(C)cc1Sc1ccccc1C,90.7% (inactive)
7,CCCCNc1ccc(-c2ccc(NCCCC)cc2)cc1,71.7% (inactive)
8,Cc1cc(C(=O)NN)c(C#N)c(=O)[nH]1,100% (inactive)
9,CS(=O)(=O)c1ccc(/C=C\C(=O)O)cc1,94.9% (inactive)
10,C=C(c1ccc(N(C)C)cc1)c1ccc(N(C)C)cc1,-47.2% (active)
11,c1ccc(Oc2c3ccccc3nc3ccccc23)cc1,-13.2% (active)
12,OC(CCN1CCCCC1)(c1ccccc1)c1ccccc1,99.2% (inactive)
13,Cc1cc2c3ccc(C)[n+](C)c3ccc2n1C,92.7% (inactive)
14,CCOC(=N)CC(=O)Nc1cccc(C)c1Cl,94.9% (inactive)
15,C/C(=N\Nc1ccc([N+](=O)[O-])cc1[N+](=O)[O-])c1ccc(Br)cc1,106% (inactive)
16,CCN(CC)CCOC(=O)Nc1c(C(C)C)cccc1C(C)C,107% (inactive)
17,Cc1cc(C)cc(OCC(=O)O)c1,102% (inactive)
18,Cc1c(-c2ccc(C3CCCCC3)cc2)nc2ccc(F)cc2c1C(=O)O,47.9% (inactive)
19,COc1cc(OC)c2cc(C(=O)c3ccc(C#N)cc3)c(=O)oc2c1,105% (inactive)
20,CCOc1ccc(C(=O)NCC(C)C)cc1,97% (inactive)
